# The full ranking holds about 2,900 compounds; the median of “NF-kB SEAP reporter activity, fold change vs agonist alone” is about 0.99, and the highest 2% start at about 2.6. The sample as a whole holds a higher share of the highest values than the screen did.
# Tests used:
# RAW-Dual [1] = experiment: NF-kB SEAP reporter activity, fold change vs agonist alone; cytotoxicity flag (confluency mask): not cytotoxic; higher = enhanced NF-kB activity
# Outline: (§1)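 Reporter activity is given as fold change relative to agonist-alone wells. To measure it, 50 nL of library stock was pin-tooled onto RAW-Dual macrophages (50,000 cells/well, DMEM, 384-well plates), a PRR agonist followed 1 h later, and cells stayed at 37 °C, 5% CO2. Twenty hours on, supernatant was assayed for IRF (QuantiLuc luminescence) and NF-κB (QuantiBlue, 620 nm absorbance), and wells under 70% of agonist-control IncuCyte confluency in both mask sets were marked cytotoxic.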
# RAW-Dual [2] = experiment: NF-kB SEAP reporter activity, fold change vs agonist alone; higher = enhanced NF-kB activity; conditions: library stock concentration (final ~1000-fold dilution): 10 mM
# Outline: as §1
# RAW-Dual [3] = experiment: NF-kB SEAP reporter activity, fold change vs agonist alone; cytotoxicity flag (confluency mask): cytotoxic (confluency <70% of control); higher = enhanced NF-kB activity
# Outline: as §1
# [4] = agonist: ODN 1826 (TLR9) 0.5 ug/mL
# [5] = agonist: Pam2CSK4 (TLR2/6) 0.1 ug/mL
# [6] = agonist: Pam3CSK4 (TLR2/1) 0.1 ug/mL
# [7] = cytotoxicity flag (confluency mask): not cytotoxic, agonist: Imiquimod (TLR7) […]
# [8] = cytotoxicity flag (confluency mask): not cytotoxic, agonist: MPLA (TLR4) […]
structure (smiles),measurement,setting,value
CC(=O)C1CCC2C3CC=C4CC(O)CCC4(C)C3CCC12C (configuration not stated) (library stock concentration (final ~1000-fold dilution): 10 mM),NF-kB SEAP reporter activity,RAW-Dual [1]; agonist: LPS (TLR4) 0.1 ug/mL,1.1
same,NF-kB SEAP reporter activity,RAW-Dual [1]; [4],0.897
same,NF-kB SEAP reporter activity,RAW-Dual [1]; [5],0.904
same,NF-kB SEAP reporter activity,RAW-Dual [1]; [6],0.972
N#Cc1ccc(COCC2OC(n3c(NCc4ccc(Cl)c(Cl)c4)nc4c(N)ncnc43)C(O)C2O)cc1 (configuration not stated) (library stock concentration (final ~1000-fold dilution): 10 mM),NF-kB SEAP reporter activity,RAW-Dual [1]; agonist: LPS (TLR4) 0.1 ug/mL,0.934
same,NF-kB SEAP reporter activity,RAW-Dual [1]; [4],1.01
same,NF-kB SEAP reporter activity,RAW-Dual [1]; [5],0.742
same,NF-kB SEAP reporter activity,RAW-Dual [1]; [6],0.944
N#Cc1ccc(COCC2OC(n3c(NCc4ccc(Cl)c(Cl)c4)nc4c(N)ncnc43)C(O)C2O)cc1 (configuration not stated),NF-kB SEAP reporter activity,RAW-Dual [2]; [7],0.762
same,NF-kB SEAP reporter activity,RAW-Dual [2]; [8],0.966
Cc1ccc(NC(=O)Nc2cc(-c3ccccc3-c3nnn[nH]3)ccc2N(CC(C)C)CC(C)C)cc1 (library stock concentration (final ~1000-fold dilution): 10 mM),NF-kB SEAP reporter activity,RAW-Dual [3]; agonist: LPS (TLR4) 0.1 ug/mL,1.16
same,NF-kB SEAP reporter activity,RAW-Dual [3]; [4],0.54
same,NF-kB SEAP reporter activity,RAW-Dual [3]; [5],0.207
same,NF-kB SEAP reporter activity,RAW-Dual [3]; [6],0.333
Cc1ccc(NC(=O)Nc2cc(-c3ccccc3-c3nnn[nH]3)ccc2N(CC(C)C)CC(C)C)cc1,NF-kB SEAP reporter activity,"RAW-Dual [2]; cytotoxicity flag (confluency mask): cytotoxic (confluency <70% of control), agonist: Imiquimod (TLR7) […]",0.81
same,NF-kB SEAP reporter activity,"RAW-Dual [2]; cytotoxicity flag (confluency mask): cytotoxic (confluency <70% of control), agonist: MPLA (TLR4) […]",1.25
COc1ccc(CC(N)C(=O)NC2C(CO)OC(n3cnc4c(N(C)C)ncnc43)C2O)cc1.Cl.Cl (configuration not stated),NF-kB SEAP reporter activity,RAW-Dual [2]; [7],0.438
same,NF-kB SEAP reporter activity,RAW-Dual [2]; [8],1.12
COc1ccc(CC(N)C(=O)NC2C(CO)OC(n3cnc4c(N(C)C)ncnc43)C2O)cc1.Cl.Cl (configuration not stated) (library stock concentration (final ~1000-fold dilution): 10 mM),NF-kB SEAP reporter activity,RAW-Dual [1]; agonist: LPS (TLR4) 0.1 ug/mL,0.584
same,NF-kB SEAP reporter activity,RAW-Dual [1]; [4],0.469
same,NF-kB SEAP reporter activity,RAW-Dual [1]; [5],0.13
same,NF-kB SEAP reporter activity,RAW-Dual [1]; [6],0.256
NC(=O)c1cnc2[nH]ccc2c1NC1C2CC3CC1CC(O)(C3)C2 (configuration not stated) (library stock concentration (final ~1000-fold dilution): 10 mM),NF-kB SEAP reporter activity,RAW-Dual [1]; agonist: LPS (TLR4) 0.1 ug/mL,0.305
same,NF-kB SEAP reporter activity,RAW-Dual [1]; [4],0.398
same,NF-kB SEAP reporter activity,RAW-Dual [1]; [5],0.242
same,NF-kB SEAP reporter activity,RAW-Dual [1]; [6],0.31
NC(=O)c1cnc2[nH]ccc2c1NC1C2CC3CC1CC(O)(C3)C2 (configuration not stated),NF-kB SEAP reporter activity,RAW-Dual [2]; [7],0.334
same,NF-kB SEAP reporter activity,RAW-Dual [2]; [8],0.347
CC(NC(=O)c1ccccc1N=Cc1c(O)ccc2ccccc12)c1ccccc1 (configuration not stated),NF-kB SEAP reporter activity,RAW-Dual [2]; [7],1.56
same,NF-kB SEAP reporter activity,RAW-Dual [2]; [8],2.25
CC(NC(=Nc1cccc2ncccc12)NC#N)c1ccccc1 (configuration not stated),NF-kB SEAP reporter activity,RAW-Dual [2]; [7],0.897
same,NF-kB SEAP reporter activity,RAW-Dual [2]; [8],1.12
CC(C(=O)Nc1cccc(N=Cc2c(O)ccc3ccccc23)c1)c1ccccc1 (configuration not stated),NF-kB SEAP reporter activity,RAW-Dual [2]; [7],1.67
same,NF-kB SEAP reporter activity,RAW-Dual [2]; [8],2.34
CC(NC(=O)CCc1nc2ccccc2c(=O)[nH]1)c1ccccc1 (configuration not stated) (library stock concentration (final ~1000-fold dilution): 10 mM),NF-kB SEAP reporter activity,RAW-Dual [1]; agonist: LPS (TLR4) 0.1 ug/mL,0.987
same,NF-kB SEAP reporter activity,RAW-Dual [1]; [4],1.32
same,NF-kB SEAP reporter activity,RAW-Dual [1]; [5],0.95
same,NF-kB SEAP reporter activity,RAW-Dual [1]; [6],1.25
CC(NC(=Nc1cccc2ncccc12)NC#N)c1ccccc1 (configuration not stated) (library stock concentration (final ~1000-fold dilution): 10 mM),NF-kB SEAP reporter activity,RAW-Dual [1]; agonist: LPS (TLR4) 0.1 ug/mL,1.34
same,NF-kB SEAP reporter activity,RAW-Dual [1]; [4],1.07
same,NF-kB SEAP reporter activity,RAW-Dual [1]; [5],1.13
same,NF-kB SEAP reporter activity,RAW-Dual [1]; [6],1.29
CC(NC(=O)CCc1nc2ccccc2c(=O)[nH]1)c1ccccc1 (configuration not stated),NF-kB SEAP reporter activity,RAW-Dual [2]; [7],1.03
same,NF-kB SEAP reporter activity,RAW-Dual [2]; [8],1.03
CC(C(=O)Nc1cccc(N=Cc2c(O)ccc3ccccc23)c1)c1ccccc1 (configuration not stated) (library stock concentration (final ~1000-fold dilution): 10 mM),NF-kB SEAP reporter activity,RAW-Dual [1]; agonist: LPS (TLR4) 0.1 ug/mL,6.64
same,NF-kB SEAP reporter activity,RAW-Dual [1]; [4],2.52
same,NF-kB SEAP reporter activity,RAW-Dual [1]; [5],1.5
same,NF-kB SEAP reporter activity,RAW-Dual [1]; [6],1.74
CC(NC(=O)c1ccccc1N=Cc1c(O)ccc2ccccc12)c1ccccc1 (configuration not stated) (library stock concentration (final ~1000-fold dilution): 10 mM),NF-kB SEAP reporter activity,RAW-Dual [1]; agonist: LPS (TLR4) 0.1 ug/mL,5.11
same,NF-kB SEAP reporter activity,RAW-Dual [1]; [4],1.72
same,NF-kB SEAP reporter activity,RAW-Dual [1]; [5],0.843
same,NF-kB SEAP reporter activity,RAW-Dual [1]; [6],1.53

# Source: the supplement of paper PMC10037445
